Data: PubChem BioAssay (NCI)
About 83,000 compounds went through this panel and 20% of them were active in at least one assay; those are over-represented in the sample as a whole.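 Assay: single dose, 48 h. Readout: percent growth (0 = no net growth; negative = cell death). Active: <10.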 Active and inactive are the calls of the source.

Assays:
Test in all cases: NCI-60 one-dose screen, 48 h (100 = growth as untreated, 0 = no growth, -100 = all killed)
Settings in all cases: 10 µM unless noted
[1] = test system: NCI-H23 lung
[2] = test system: NCI-H226 lung
[3] = test system: NCI-H322M lung
[4] = test system: HOP-62 NSCLC
[5] = test system: NCI-H460 lung
[6] = test system: HOP-92 NSCLC
[7] = test system: NCI-H522 lung
[8] = test system: A549/ATCC NSCLC
[9] = test system: 786-0 renal
[10] = test system: COLO 205 colon
[11] = test system: DU-145 prostate
[12] = test system: MALME-3M melanoma
[13] = test system: MDA-MB-231 breast
[14] = test system: SF-268 CNS
[15] = test system: SF-295 CNS
[16] = test system: SF-539 CNS
[17] = test system: M14 melanoma
[18] = test system: K-562 leukemia
[19] = test system: RXF 393 renal

Measured: growth

CCOC(=O)Sc1ncnc2nc[nH]c12
inactive: [1] 64.8% | [2] 37.4% | [3] 40.4% | [4] 17.2% | [5] 71.8% | [6] 12.2% | [8] 104% | [9] 18% | [10] 103% | [11] 38% | [12] 59.2% | [13] 45.7% | [14] 65.8% | [15] 36.8% | [16] 36.7% | [17] 13.7%
active: [7] -18.8%

OCCNC(=S)Nc1ccc(-c2nc(N3C[C@H]4CC[C@@H](C3)O4)c3cccn3n2)cc1
active: [2] 0.203% | [4] -14.3% | [6] -21.2% | [8] -1.6% | [9] 1.86% | [10] -8.64% | [11] 8.77% | [13] 4.21% | [19] -31.4% | [14] 9.25% | [15] -34.3% | [16] -12.2% | [17] 5.27%
inactive: [1] 17.4% | [3] 19.3% | [5] 11% | [7] 13.3% | [18] 19.1%

CCc1nc2cc(F)c(/C=C/C(=O)NO)cc2c(=O)n1CCc1ccccc1
active: [4] 5.35% | [5] 7.49% | [7] -7.46% | [9] -5.29% | [10] -23.3% | [11] 7.93% | [18] 7.24% | [19] -13.5% | [16] 4.01%
inactive: [1] 25.9% | [2] 32.7% | [3] 23.1% | [6] 15.5% | [8] 14.9% | [13] 15.4% | [14] 16% | [15] 11% | [17] 15.7%

NC(=O)N1N=C(c2ccc(Cl)cc2)CC1c1cn(-c2ccccc2)nc1-c1ccc(Cl)cc1 (stereo not drawn)
inactive: [1] 56.5% | [2] 30.1% | [3] 63.1% | [4] 37.8% | [5] 41.9% | [6] 49.7% | [7] 56.9% | [8] 41.3% | [10] 81.9% | [11] 77.7% | [18] 78.8% | [13] 43.4% | [14] 55.4% | [15] 40.3% | [16] 37.8% | [17] 79.8%
active: [9] -7.43% | [19] -11.2%

CCCC(=O)OCC1OC(n2cnc3c(=S)nc(N)[nH]c32)C(OC(=O)CCC)C1OC(=O)CCC (stereo not drawn)
inactive: [1] 28.9% | [2] 33.3% | [3] 55.5% | [4] 23.1% | [5] 34.8% | [6] 11% | [8] 92.4% | [9] 21.5% | [10] 79.2% | [11] 27.3% | [12] 29.9% | [13] 38.9% | [14] 38.8% | [15] 19.8% | [16] 26.7% | [17] 13.9%
active: [7] -5.66%

CCCC(=O)OCC1OC(n2cnc3c(=S)nc[nH]c32)C(OC(=O)CCC)C1OC(=O)CCC (stereo not drawn)
active: [7] -12.7%
inactive: [1] 29.4% | [2] 32.5% | [3] 35.4% | [4] 24.1% | [5] 54.9% | [6] 17.9% | [8] 83.9% | [9] 22.3% | [10] 67.3% | [11] 42.1% | [12] 51.8% | [13] 45.2% | [14] 52.5% | [15] 36.8% | [16] 22.1% | [17] 13%

Nc1nc(=S)c2ncn(C3OC(COC(=O)c4ccc(Cl)cc4)C(OC(=O)c4ccc(Cl)cc4)C3OC(=O)c3ccc(Cl)cc3)c2[nH]1 (stereo not drawn)
inactive: [1] 91.9% | [2] 86.9% | [3] 97.8% | [4] 106% | [5] 91.1% | [6] 82.7% | [7] 86.8% | [8] 98% | [9] 84.4% | [10] 123% | [11] 105% | [12] 102% | [13] 88% | [14] 90.4% | [15] 114% | [16] 89.9% | [17] 99.4%

COC(=O)[C@@H](C)CNS(=O)(=O)N(c1cc(C(F)(F)F)cc(C(F)(F)F)c1)C1CCN(Cc2ccc(F)cc2)CC1
active: [10] -43.2%
inactive: [1] 66.8% | [2] 70.1% | [3] 79% | [4] 79% | [5] 62.3% | [6] 47.8% | [7] 56.1% | [8] 54% | [9] 59.7% | [11] 92.9% | [12] 43.8% | [13] 71% | [14] 84.4% | [15] 81.1% | [16] 73.5% | [17] 58.5%

Nc1cc2c(cc1Br)-c1c(C(=O)O)cccc1C2O (stereo not drawn)
inactive: [1] 87.2% | [2] 100% | [3] 107% | [4] 95.9% | [5] 99.4% | [6] 125% | [7] 96.5% | [8] 91.7% | [9] 98.8% | [10] 96.3% | [11] 110% | [12] 98.2% | [13] 98.3% | [14] 115% | [15] 118% | [16] 98.6% | [17] 98.9%

Cc1ccc(-c2nc3ccc(Cl)cn3c2NC2CCCCC2)o1
inactive: [1] 81.3% | [2] 84.5% | [3] 93.1% | [4] 87% | [5] 97.6% | [6] 73.1% | [7] 57.3% | [8] 79.5% | [9] 87.8% | [10] 79.6% | [11] 104% | [18] 74.5% | [13] 84.7% | [19] 83.1% | [14] 80% | [15] 91.3% | [16] 95.4% | [17] 101%

CC(=O)OCCC/C(=C\c1ccc2ccccc2c1)[N+](=O)[O-]
active: [1] -42.3% | [2] -23% | [4] -27.5% | [6] -90.5% | [7] -80.3% | [8] -72.3% | [9] -93.4% | [10] -77.9% | [11] -93.6% | [12] -53.5% | [13] -58.8% | [14] -74.2% | [16] -99% | [17] -70.9%
inactive: [3] 83.2% | [5] 64.3% | [15] 18%

O=C(Nc1ccc(C(=O)Nc2ccc(C3=NCCCN3)cc2)cc1)Nc1ccc(C2=NCCCN2)cc1
inactive: [1] 63% | [2] 67.9% | [3] 84.8% | [4] 87.1% | [5] 75% | [6] 80.5% | [7] 71.6% | [8] 75.9% | [9] 96.7% | [10] 105% | [11] 96.1% | [12] 69.5% | [13] 92.4% | [14] 110% | [15] 85.3% | [16] 87.2% | [17] 87%

COc1cnc2c(c1)C(=O)c1c-2n(CCCN2CCC(N)CC2)c(=O)c2cc([N+](=O)[O-])ccc12
inactive: [1] 38.4% | [2] 35.7% | [3] 52.8% | [4] 30.6% | [5] 11.2% | [6] 67.1% | [7] 42.2% | [8] 23% | [9] 36.2% | [10] 58.2% | [11] 13.2% | [18] 49.2% | [13] 57.9% | [19] 64.4% | [14] 50% | [15] 24.2% | [16] 70.3% | [17] 52.9%

CC(C)(C)CC(C)(C)Nc1c(-c2c(O)c3ccccc3oc2=O)nc2c(Cl)cc(C(F)(F)F)cn12
inactive: [1] 103% | [2] 97.5% | [3] 94% | [4] 92.5% | [5] 107% | [6] 87.7% | [7] 81.4% | [8] 85.5% | [9] 97% | [10] 112% | [11] 114% | [18] 94% | [13] 100% | [19] 110% | [14] 107% | [15] 95.9% | [16] 99.1% | [17] 92.2%

Nc1nc(N)c2cc(CNc3ccc(C(=O)NC(CC(=O)O)C(=O)O)cc3)ccc2n1 (stereo not drawn)
inactive: [1] 17.7% | [2] 23.2% | [3] 66.7% | [4] 19.7% | [5] 11.5% | [6] 48.5% | [7] 34.3% | [9] 15.8% | [10] 51.9% | [11] 26.7% | [12] 81.3% | [13] 95.8% | [14] 29.7% | [15] 28.5% | [16] 15.6% | [17] 16.7%
active: [8] -32.8%

COc1cc(OC)c(C(=O)/C=C/c2cc3c(cc2OCc2ccccc2)OC(C)(C)CC3)cc1CC=C(C)C
inactive: [1] 48.2% | [2] 43.2% | [3] 79.6% | [4] 85.2% | [5] 78.6% | [7] 65.2% | [8] 32.9% | [9] 79.9% | [10] 84.7% | [11] 51.9% | [12] 77.8% | [13] 52.4% | [14] 49.1% | [15] 66.9% | [16] 79.4% | [17] 68.2%
active: [6] -21.7%

CCNCCNc1cc(-c2ccc(Cl)c(Cl)c2)c(C#N)c2nc3ccccc3n12
active: [1] -72.8% | [2] -74.2% | [3] -83.5% | [4] -75.6% | [5] -71.2% | [6] -85.8% | [7] -78.1% | [8] -87.3% | [9] -84.8% | [10] -83.7% | [11] -93.7% | [18] -65.3% | [13] -77.5% | [19] -91% | [14] -79.6% | [15] -92.3% | [16] -87.5% | [17] -73.8%

CCc1ccc(C2=C(O)C(=O)C(c3ccc(CC)cc3)=C(O)C2=O)cc1
inactive: [11] 13.8%
active: [1] -17.4% | [2] -3.98% | [3] -19.6% | [4] -12.8% | [5] -19.8% | [6] -47.9% | [7] -20.7% | [8] -58.3% | [9] 0.0366% | [10] 5.7% | [12] -15.1% | [13] -0.828% | [14] 0.61% | [15] -27.2% | [16] -71.8% | [17] 4.98%
